Compound activity from PubChem.
Compounds with a hit are over-represented: about 21% of the library has one in this group of screens.
FBPA Giardia inh = Giardia lamblia aldolase inhibition; Potency, µM (top dose mostly 59.6 µM), for the others: top-dose activity, negative = inhibition, hits mostly inhibitors; AID 2451; 290,000 tested, 0.71% active; A8B2U2; purified Giardia FBPA; note: potency is the fitted concentration of half-maximal effect; % is set by controls: 0 for no effect and ±100 for the full control effect; nearly all actives have a fitted effect of over 55% in size
Target sequence (A8B2U2 whole entry, looked up): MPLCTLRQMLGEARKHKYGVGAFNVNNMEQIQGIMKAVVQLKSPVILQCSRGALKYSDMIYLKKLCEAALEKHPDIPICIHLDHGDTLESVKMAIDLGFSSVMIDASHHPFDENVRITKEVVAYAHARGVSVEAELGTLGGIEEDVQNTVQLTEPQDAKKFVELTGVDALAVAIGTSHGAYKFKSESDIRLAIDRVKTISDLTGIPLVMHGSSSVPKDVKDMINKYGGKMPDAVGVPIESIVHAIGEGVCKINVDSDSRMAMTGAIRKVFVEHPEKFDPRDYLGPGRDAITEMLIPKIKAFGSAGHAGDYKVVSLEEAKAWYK
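Giardia FBPA (40 nM reagent) was preincubated 10 min at RT with compound (up to 57.5 uM final), then substrate plus GAPDH/TPI/NAD/arsenate coupling system with diaphorase/resazurin was added; resorufin fluorescence (525/598 nm) was read after 20 min.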
Shiga toxin inh = Shiga toxin inhibition; Vero cells, Shiga toxin protein synthesis inhibition reporter; inhibition, % at 38.7 µM; 290,000 tested, 9.2% active; AID 2315; in the data active = inhibition mostly above about 28%, no sharp cut-off; inactive = mostly below about 43%; note: 0% is about no effect
Pf growth 48h = inhibits P. falciparum growth in the first generation, 48 h; Potency, µM (top dose mostly 28.7 µM), for inactives: at the highest dose activity change, negative = inhibition, most hits filed as inhibitors; P. falciparum luciferase growth in erythrocytes, 48 h; 310,000 tested, 5.9% active; note: potency is the fitted concentration of half-maximal effect; % is set by controls: 0 for no effect and ±100 for the full control effect
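Cell-based growth assay: transgenic P. falciparum expressing firefly luciferase, cultured in red cells within RPMI 1640 containing 0.5% w/v Albumax, 24 mM bicarbonate and gentamycin. A drop in luciferase activity indicates inhibition.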
Pf growth 96h = P. falciparum growth inhibition at 96 hour, primary screen for plastid delayed-death inhibitors. Potency, µM (doses to about 28.7 µM), for the others: top-dose activity change, negative = inhibition, actives largely listed as inhibitors. P. falciparum luciferase reporter growth, 96 h. 320,000 tested, 6.9% active. AID 504834; note: potency is the fitted concentration of half-maximal effect; % is set by controls: 0 for no effect and ±100 for the full control effect
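Infected RBCs, 2% Hct / 0.05% parasitemia final; luciferase-reporter P. falciparum; cpd 96 h, 37 C, 5% CO2; luciferase detection reagent; luminescence.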
CHX counter = counter-screen hit for Shiga toxin inhibitors, cycloheximide | cell reporter, cycloheximide protein synthesis inhibition counterscreen | max response, % | 300,000 tested, 12% active | AID 2314; in the data active = max response mostly above about 13%, no sharp cut-off; inactive = mostly below about 14%; note: read at 38.3 µM for the half of the compounds with a filed dose; 0% is about no effect
NS1 inh = inhibitors of influenza NS1 protein function; Potency, µM (titrated, usually from 46.1 µM), for inactives: at the top dose activity, positive = more growth; 270,000 tested, 0.4% active; AID 2326; calls by dose curve; note: potency is the fitted concentration of half-maximal effect; actives are rising curves; nearly all actives have a fitted effect of over 50% in size
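OD600 was taken as the measure of yeast growth restored by compound in an NS1-expressing S. cerevisiae strain. Cells had been washed out of glucose medium and diluted 1:100 into galactose -URA medium, pH 6.0.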
Numbers without * were called inactive; i = inactive; ? = inconclusive; . = no result given; + = active, no number; [ ] = dose if it differs, or a comment. Unless noted, calls come from the whole dose curve; as a rule, active = well fitted curve in the direction sought with a large enough effect; inconclusive = small, poorly fitted or top-dose-only effect, or another doubt; inactive = no such curve, though single readings can be large; an effect the other way counts as inactive or inconclusive.

SMILES | FBPA Giardia inh | Shiga toxin inh | Pf growth 48h | Pf growth 96h | CHX counter | NS1 inh
COc1ccc(-n2c(=O)c(C)nc3cnc(N(C)C)nc32)cc1 | -1% | . | . | . | . | .
CCCCC1=C(C(=O)OCC)C(C(=O)OCC)Oc2ccccc21 (stereo not given) | -8%[89.2 µM] | i | . | . | 7 | .
C=C[C@H]1CN2CC[C@@H]1C[C@H]2[C@@H](O)c1ccnc2ccccc12 | 1%[21.7 µM] | . | . | . | . | .
Oc1ccc(/C=N/Nc2nc(N3CCCCCC3)nc(N3CCCCCC3)n2)c(O)c1 | -5% | 4 | ? | 19% | 6 | .
CC(C)CC(C)c1cc(N)nc2nc3ccccc3n12 (stereo not given) | 4% | 25 | 10µM* | 12µM* | -3 | .
CCOc1ccc(-c2nc(-c3ccccc3)no2)cc1OCC | -1% | 70* | . | ? | 29* | 3%
COc1ccc(NC2=C(NCCO)C(=O)c3ccccc3C2=O)cc1 | ? | 81* | 7.4µM* | ? | 53* | -2%
COc1ccc(OC)c(N(C(=O)c2snc(C(N)=O)c2N)C(C(=O)NCc2ccccc2)c2ccc(O)cc2)c1 (stereo not given) | 0% | 1 | 10µM* | 13µM* | -3 | -46%
CC(=O)c1c(N=CN(C)C)nc(C)nc1-c1ccccc1 | -20% | -11 | 33% | ? | 1 | 5%
COC(=O)C1=C(c2cccc(Cl)c2)C[C@@H]2CC[C@H]1N2C(=O)NCC1CC1 | . | . | ? | -12% | . | .
CCCCc1n(CC(=O)c2ccc(Cl)cc2)c2ccccc2[n+]1C | 4% | -19 | 1.2µM* | ? | -2 | .
Cc1ccc(N(CC(=O)N2CCN(c3ccc(F)cc3)CC2)S(=O)(=O)c2c(C)noc2C)cc1 | 18% | -5 | ? | ? | -11 | 9%
CC(=O)c1ccc(N2CCN(C(=O)[C@H](C)NC(=O)c3ccccc3Cl)CC2)cc1 | -1% | 45 | -14% | ? | -1 | -7%
Cc1ccc(OCC(=O)Nc2cc(C(=O)O)cc(C(=O)O)c2)cc1C | 7% | 17 | 8% | -15% | 4 | .
Nc1nnc(N2CCc3ccccc32)s1 | -3% | 57* | 7% | ? | 27* | -24%
O=C(Nc1ccccc1)Nc1nc(-c2ccccc2)cs1 | 7% | 39 | -2% | 24% | 45* | -6%
O=C(Nc1ccccc1F)C1CC1c1ccccc1 (stereo not given) | 0% | 41* | 20% | 15% | 12 | -3%
Cc1ccc(OCCC(=O)Nc2ccc3c(c2)OCO3)cc1 | . | . | -23% | -16% | . | .
Cc1cccc(N(CC(=O)Nc2ccccc2F)S(C)(=O)=O)c1 | 1% | -17 | . | 5.2µM* | -3 | 2%
Oc1ccccc1-c1cc(C(F)(F)F)[nH]n1 | 0% | -6 | ? | 9.3µM* | 10 | -128%
O=C1c2cc(F)ccc2-n2c1nc1ccccc1c2=O | ? | 18 | 0.033µM* | 0.029µM* | 4 | -58%
O=C(Oc1cccc(-n2cnnn2)c1)c1ccco1 | 8% | 6 | 10% | ? | -1 | -3%
Nc1ccc(C(=O)N/N=C/c2cn(Cc3ccc(F)cc3)c3ccccc23)cc1 | 4% | 107* | 6% | ? | 33* | 13%
CCOC(=O)c1[nH]c2ccc(OCC)cc2c1NC(=O)CN1CCCC(C)C1 (stereo not given) | -19% | 8 | ? | ? | 13 | -6%
NC[C@@H](O)CSP(=O)(O)O | . | . | . | . | . | 0%
SMILES | FBPA Giardia inh | Shiga toxin inh | Pf growth 48h | Pf growth 96h | CHX counter | NS1 inh
CCOc1cc(C(=O)Nn2cnnc2)cc(OCC)c1OCC | 4% | -17 | -5% | 8% | -3 | .
COc1ccc(C(CNC(=O)Nc2cccc(C)c2)N2CCN(C)CC2)cc1 (stereo not given) | . | -5 | -22% | ? | 10 | 7%
Cc1ccc(OCC(=O)Nc2ccc3c(c2)OCO3)c([N+](=O)[O-])n1 | -2% | 54* | 120% | 126% | 28* | 6%
COc1cc([C@@H]2c3cc4c(cc3[C@@H](NC3CCN(Cc5ccccc5)CC3)[C@H]3COC(=O)[C@H]23)OCO4)cc(OC)c1O | -9% | 9 | 0.74µM* | 0.17µM* | -4 | -13%
O=C(Nc1ccc(-n2cc(Br)cn2)cc1)c1ccncc1 | 8% | 10 | 25% | 33% | 1 | 4%
O=C(O)CC(CNS(=O)(=O)c1ccccc1)c1ccccc1 (stereo not given) | 2% | -8 | 19% | 10µM* | -4 | 3%
CCOC(=O)N1CCN(C(=O)c2cc3n(n2)C(C(F)(F)F)CC(c2ccc4c(c2)OCO4)N3)CC1 (stereo not given) | -6% | -5 | 13% | ? | -4 | -6%
Nc1c(Cl)c(Cl)nc(C(=O)N/N=C/c2ccco2)c1Cl | 3% | 9 | 25% | ? | -1 | -3%
CC(C)(C)C(=O)Nc1nnc(Cc2ccccc2)s1 | 0% | 3 | -14% | 54% | 18 | -3%
CCN(Cc1ccc(NC(C)=O)cc1)CC1CCCN(CCc2cccc(OC)c2)C1 (stereo not given) | 4% | -3 | 12µM* | 12µM* | -3 | -12%
C/C(CCN1CCc2nc(-c3ccccc3)c(-c3ccccc3)cc2C1)=N\OC[C@@H](C)[C@H](OCc1ccccc1)C(C)C | 0%[12.9 µM] | -13 | ? | 9.3µM* | -2 | 0%
O=C1NC(c2ccccc2)(C(F)(F)F)C(=O)N1Cc1cccnc1 (stereo not given) | 4% | 96* | 26% | ? | 47* | -9%
Cc1cc(C)c2c(CN3CCN(CCO)CC3)cc(=O)oc2c1 | 0% | 57* | ? | 7% | 72* | 4%
COc1ccc(-c2nc3cnc(N(C)C)nc3n(C3CC3)c2=O)cc1 | 3% | . | . | . | . | .
CC1(C)CC(=O)C2=C(C1)c1c(ccc3ccccc13)NC2c1ccc(C(=O)O)cc1 (stereo not given) | -4% | 22 | ? | ? | 14 | -6%
COc1ccc(C(CCNC(C)c2ccccc2)c2ccc(F)cc2)cc1 (stereo not given) | 0% | -19 | ? | ? | -8 | -12%
COC(=O)C1=C(c2ccc(Cl)c(C(F)(F)F)c2)C[C@@H]2CC[C@H]1N2C(=O)NCCNC(C)=O | . | . | ? | -8% | . | .
COc1ccc(CCn2c(N)c(C(=O)NCc3ccco3)c3nc4ccccc4nc32)cc1OC | ? | 18 | 5.2µM* | 18% | 12 | 9%
COC(=O)C1=C(c2ccccc2OCc2ccccc2)C[C@@H]2CC[C@H]1N2C(=O)NCCOc1ccc(OC)cc1 | . | . | 9.3µM* | 1.3µM* | . | .
N#Cc1c(-c2cccs2)cc(-c2ccccn2)nc1N | -3% | 49 | -6% | 9.3µM* | 1 | -9%
Cc1ccc(/C=N/N2CCN(Cc3ccccc3)CC2)cc1 | 8% | 38 | 19% | 33% | 17* | .
CCC(c1nnc(SCC(=O)Nc2cc(S(C)(=O)=O)ccc2Cl)n1Cc1ccccc1)N(C)C (stereo not given) | -8% | -13 | ? | -17% | -3 | 2%
COc1cccc(OC)c1OCc1cc(C2C3CCCC=C3C(C#N)=C(N)C2(C#N)C#N)c(C)cc1C (stereo not given) | ? | -3 | ? | 9.3µM* | 5 | 17%
Cc1noc(C)c1-c1nc(NC2CCNCC2)c2ccccc2n1 | -5% | . | . | . | . | .
